“And” between values parts separate entries of the source, which are not always exact repeats. Identical values can stand only once. Records with an inconclusive call do not appear. A number with no mark means an inactive call. The source made the active and inactive calls. Calls follow the shape of the dose curve; as a rule, active = well fitted curve in the direction sought with a large enough effect; inconclusive = small, poorly fitted or top-dose-only effect, or another doubt; inactive = no such curve, though single readings can be large; an effect the other way counts as inactive or inconclusive.

The subject of test [1] is Zika virus NS2B-NS3 protease (unlinked). Briefly: Optimization of GU AMC qHTS for Zika virus inhibitors: Unlinked NS2B-NS3 protease assay (AID 1347151). Also: nearly all actives have a fitted effect of over 80% in size. Also: potency is read from the fitted curve at half-maximal effect.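 As to activity change, negative = inhibition: series mostly up to about 52 µM; 0% = no-inhibitor control and -100% = no-enzyme control.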 Put shortly:
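Fluorescence read-out (340 nm ex / 450 nm em) of AMC peptide cleavage, taken immediately and after 15 min at room temperature (~20% conversion). Enzyme was the unlinked NS2B–NS3 complex at 25 nM in Tris pH 8.0 buffer.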

The test system of test [2] is Zika virus NS2B-NS3 protease. Briefly: Primary screen GU AMC qHTS for Zika virus inhibitors (AID 1347154). Also: nearly all actives have a fitted effect of over 70% in size. Also: potency is read from the fitted curve at half-maximal effect.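 As to activity change, negative = inhibition: 0% = no-inhibitor control and -100% = no-enzyme control.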 Put shortly:
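Unlinked Zika NS2B hydrophilic domain/NS3 protease domain noncovalent complex (25 nM final) in 10 mM Tris-HCl pH 8.0, 0.01% Tween 20, with AMC peptide substrate. Fluorescence (ex 340, em 450 nm) change over 15 min, room temperature; percent inhibition fitted to 4-parameter Hill equation.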

For test [3], the system named is Zika virus NS2B-NS3 protease (unlinked complex). Briefly: Primary screen GU Rhodamine qHTS for Zika virus inhibitors: Unlinked NS2B-NS3 protease assay (AID 1347159). Also: nearly all actives have a fitted effect of over 60% in size. Also: potency is read from the fitted curve at half-maximal effect. As to activity change, negative = inhibition: % is scaled to controls: 0 for no effect and ±100 for the full control effect. Put shortly:
(§1)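 Unlinked NS2B/NS3, 25 nM; Rhod110 peptide, 1.5 microM; compounds, up to 114 microM. Reaction run 15 min at RT in 10 mM Tris-HCl pH 8.0, 0.01% Tween 20; kinetic fluorescence change fitted with a 4-parameter Hill model.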

Test [4] has as its system Zika virus NS2B-NS3 protease (linked construct). Description: Primary screen NINDS Rhodamine qHTS for Zika virus inhibitors (AID 1347160). Also: nearly all actives have a fitted effect of over 55% in size. Also: potency is read from the fitted curve at half-maximal effect. As to activity change, negative = inhibition: % is scaled to controls: 0 for no effect and ±100 for the full control effect. Put shortly:
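Single-chain NS2B-NS3 protease, 25 nM, pH 8.0; compounds preincubated 15 min. Activity: Rhodamine110 release from 1.5 microM substrate over 15 min, room temperature, data fitted to 4-parameter Hill.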

Test [5] shares this test system. Briefly: Confirmatory screen NINDS AMC qHTS for Zika virus inhibitors (AID 1347152). Also: nearly all actives have a fitted effect of over 70% in size. Also: potency is read from the fitted curve at half-maximal effect.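 As to activity change, negative = inhibition: AMC fluorescence gain from cleaved Bz-Nle-KRR-AMC substrate over 15 min; top concentration of the series differs between compounds; 0% = no-inhibitor control and -100% = no-enzyme control.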 Put shortly: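 Linked NS2B-NS3 1 nM, Tris pH 8.0/0.01% Tween 20; cpd 15 min RT dark; + Nle-KRR-AMC 10 µM (Km 18.3 µM); read 0 and 15 min, 340/450 nm; %inh vs controls, 4-param Hill.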
A general note: qHTS replaces the single test concentration by a dilution series.

Test [6] concerns Zika virus NS2B-NS3 protease (unlinked complex). Description: Confirmatory screen GU AMC qHTS for Zika virus inhibitors (AID 1347153). Also: nearly all actives have a fitted effect of over 70% in size. Also: potency is read from the fitted curve at half-maximal effect. Put shortly: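 Unlinked enzyme 25 nM, Tris pH 8.0/0.01% Tween 20; cpd 15 min RT, dark; + AMC substrate 10 µM (Km 18.3 µM); 340/450 nm read at t0 and 15 min; % inhibition → 4-param fit.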
Test [7] can be described thus: Confirmatory screen GU Rhodamine qHTS for Zika virus inhibitors qHTS (AID 1347157). Also: potency is read from the fitted curve at half-maximal effect; nearly all actives have a fitted effect of over 70% in size. The conditions noted are these: purified enzyme assay, Rhodamine110 substrate fluorescence, 15 min. Put shortly:
as §1

Test [8] in a line: Confirmatory screen NINDS Rhodamine qHTS for Zika virus inhibitors (AID 1347161). Also: nearly all actives have a fitted effect of over 60% in size. Also: potency is read from the fitted curve at half-maximal effect.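 As to activity change, negative = inhibition: purified Zika NS2B-NS3 protease with linked NS2B cofactor domain and Rhodamine110 peptide substrate; series mostly up to about 110 µM; plate controls were no-inhibitor control for no effect and no-enzyme control for full effect.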 Put shortly:
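Purified NS2B-NS3 protease with the NS2B hydrophilic domain joined by a flexible linker (25 nM) in 10 mM Tris-HCl pH 8.0, 0.01% Tween 20, preincubated 15 min at RT with compound; Rhodamine110 peptide substrate 1.5 µM; fluorescence change over 15 min; 4-parameter Hill fit.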

Test [9] has as its system Zika virus NS2B-NS3 protease (linked). Description: 384 well plate NINDS AMC confirmatory qHTS for Zika virus inhibitors (AID 1347163). Also: potency is read from the fitted curve at half-maximal effect; nearly all actives have a fitted effect of over 50% in size. The conditions noted are these: Recombinant NS2B-NS3 protease, Ac-VKTGKR-AMC fluorescence. Put shortly: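 Enzyme (5, 30 or 60 nM final) first met test compounds for ~15 min. The AMC-tagged peptide Ac-VKTGKR-AMC followed at 30 microM. Fluorescence was then recorded at 25 min and scaled against no-enzyme and no-inhibitor wells.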

A short description of test [10]: ZIKV-mCherry secondary qHTS for Zika virus inhibitors (AID 1347158). Also: top concentration of the series differs between compounds. The text has this:
Assay Submitters (PI): Avindra Nath, Ph.D., National Institute of Neurological Disorders and Stroke (NINDS), Bethesda, MD Radhakrishnan Padmanabhan, Ph.D., Georgetown University (GU), Washington D.C. Zika Virus causes congenital defects, including microcephaly and is associated with Guillain-Barre syndrome, eningoencephalitis and myelitis in infected adult. […] Using a target-based approach, we hope to establish a screening paradigm to uncover novel, cell-active NS2B-NS3 protease (Zika Virus) specific inhibitors from NCATS' collection of small molecules using qHTS. […] Four assay panel was created to identify potential Zika Virus inhibitors. […]
384 well ZIKV-mCherry Assay: We have developed a new orthogonal imaging assay in 384-well plate format, which uses recombinant virus ZIKV-mCherry in Vero cells. […] The TIFFs were quantitated using the canned Multi Target Analysis protocol (GE Investigator Workstation software v3.7.2). […] A recombinant Zika viral infection was monitored in the Cy5 channel (cells) using a 2 microm collar dilation from the nuclear bitmap. mCherry objects with an average nuclear RFU intensity above 450 (3 stdev above mean negative control wells) were considered "mcherry positive" and data was analyzed by percent infection rate.

As for `c1ccc2c(c1)OCC(C1=NCCN1)O2` (stereo not given), the Potency result in [1] and in [2] was “inactive” each time.

As for `C[C@@H]1O[C@@H](O[C@H]2C[C@@H](O)[C@]3(CO)[C@H]4[C@H](O)C[C@]5(C)[C@@H](C6=CC(=O)OC6)CC[C@]5(O)[C@@H]4CC[C@]3(O)C2)[C@H](O)[C@H](O)[C@H]1O`, the Potency entry in test [1], in test [2], in test [3] and in test [4] was “inactive” in each case.

As for `O=c1[nH]c2ccccc2n1C1CCN(CCCC(c2ccc(F)cc2)c2ccc(F)cc2)CC1`, the Potency result in [1], in test [2], in [3] and in test [4] was “inactive” each time.

`Cc1cc(SCc2sc(-c3ccc(C(F)(F)F)c(F)c3)nc2C)ccc1OCC(=O)O`: the Potency is 17.1 µM (active) and 12.4 µM (active) in [5]; 19.2 µM (active) and 17.1 µM (active) in test [6]; 7.64 µM (active) in test [2]; 2.21 µM (active) in test [7]; 2.82 µM (active) in test [3]; 1.78 µM (active) in test [4]. Moreover, the Potency was 1.75 µM (active) and 1.96 µM (active) and 1.97 µM (active) in [8]; 39.8 µM (active) in test [9].

In the case of `Fc1ccc(C(OCCN2CCN(CCCc3ccccc3)CC2)c2ccc(F)cc2)cc1`, the Potency entry in test [1] and in test [2] was “inactive” each time.

In the case of `CC(C)=CCOc1c2occc2cc2ccc(=O)oc12`, the Potency result in test [1] and in [2] was “inactive” in each case.

Turning to `C[C@H]1O[C@@H](O[C@H]2[C@@H](O)C[C@H](O[C@H]3[C@@H](O)C[C@H](O[C@H]4CC[C@@]5(C)[C@H](CC[C@@H]6[C@@H]5CC[C@]5(C)[C@@H](C7=CC(=O)OC7)CC[C@]65O)C4)O[C@@H]3C)O[C@@H]2C)C[C@H](O)[C@@H]1O`, the Potency entry in test [1], in test [2], in test [3] and in test [4] was “inactive” throughout.

Take `COc1ccc(C(CN(C)C)C2(O)CCCCC2)cc1` (stereo not given): the Potency result in test [1] and in [2] was “inactive” throughout.

For the compound `Cc1ccc(S(=O)(=O)N[C@@H](CCCCN)C(=O)CCl)cc1`, the Potency result in [1] and in [2] was “inactive” each time.

As to `CC[C@@H](CO)NC(=O)[C@@H]1C=C2c3cccc4[nH]cc(c34)C[C@H]2N(C)C1`, the Potency in test [1] was 23.8 µM (active).

As to `Cc1cccc(C)c1NC(=O)CN1CCCC1=O`, the Potency result in test [1] and in test [2] was “inactive” in each case.

Regarding `NCC(O)c1ccc(O)cc1` (stereo not given), the Potency entry in test [1], in test [2] and in [4] was “inactive” throughout.

In the case of `c1ccc(C2CC2)c(OCC2=NCCN2)c1`, the Potency entry in [1] and in test [2] was “inactive” throughout.

Regarding `Cc1ncc(CNC(=O)N(CCCl)N=O)c(N)n1`, the Potency result in test [1] and in test [2] was “inactive” throughout.

In the case of `NCC(CC(=O)O)c1ccc(Cl)cc1` (stereo not given), the Potency entry in [1] is “inactive”. The activity change, negative = inhibition in test [2] was -12.9% [at 0.59 µM].

`O=C(O)C(=O)c1cn(Cc2ccccc2)c2ccc(-c3ccc(OC(F)(F)F)cc3)cc12`: the Potency in test [5] was 7.84 µM (active); in test [6], 9.61 µM (active); in [2] it was 6.07 µM (active); in test [7], 1.24 µM (active) and 1.56 µM (active); in test [3], 1.58 µM (active); in test [4], 2.51 µM (active). Besides, the Potency is 1.24 µM (active) and 1.75 µM (active) in test [8]; 11.2 µM (active) in test [9]. The compound was classed as inactive in test [10].

As for `NCC1(CC(=O)O)CCCCC1`, the Potency result in [1] and in [2] was “inactive” throughout.

Take `O=c1[nH]c2ccccc2n1CCCN1CCC(n2c(=O)[nH]c3cc(Cl)ccc32)CC1`: the Potency entry in [1] and in test [2] was “inactive” in each case.

Consider `O=C1NCN(c2ccccc2)C12CCN(CC1COc3ccccc3O1)CC2` (stereo not given), for which the Potency entry in test [1] and in test [2] was “inactive” throughout.

As to `NN=C(N)N`, the Potency result in test [1] and in test [2] was “inactive” in each case.

In the case of `Cc1cccc(C)c1NC1=NCCCS1`, the Potency entry in [1] and in [2] was “inactive” throughout.

Take `CN1C[C@H](CNC(=O)OCc2ccccc2)C[C@@H]2c3cccc4c3c(cn4C)C[C@H]21`: in [1], the Potency is 23.8 µM (active). The Potency entry in test [5], in test [6], in test [2] and in [8] was “inactive” in each case.

Consider `COC[C@H]1OC(=O)c2coc3c2[C@@]1(C)C1=C(C3=O)C2CCC(=O)[C@@]2(C)C[C@H]1OC(C)=O` (stereo not given in full), for which the Potency entry in test [1], in test [2], in [3] and in [4] was “inactive” each time.

`CC(CCc1ccccc1)NC(C)C(O)c1ccc(O)cc1` (stereo not given): the Potency entry in test [1] and in test [2] was “inactive” throughout.

For `CC(O)(CS(=O)(=O)c1ccc(F)cc1)C(=O)Nc1ccc(C#N)c(C(F)(F)F)c1` (stereo not given), the Potency result in test [1], in [2], in [3] and in test [4] was “inactive” each time.

In the case of `CC(=O)[C@H]1CC[C@H]2[C@@H]3CC[C@H]4C[C@H](O)CC[C@]4(C)[C@H]3C(=O)C[C@]12C`, the Potency entry in test [1] and in test [2] was “inactive” throughout.

For the compound `CCCN1CCC[C@@H]2Cc3[nH]ncc3C[C@H]21`, the Potency result in test [1] and in [2] was “inactive” each time.

As for `CNCC(O)c1ccc(O)cc1` (stereo not given), the Potency entry in [1] and in test [2] was “inactive” in each case.

Regarding `Nc1ccncc1`, the Potency result in test [1] and in test [2] was “inactive” throughout.

In the case of `CC(=O)[C@H]1CC[C@H]2[C@@H]3CC[C@H]4C[C@](C)(O)CC[C@]4(C)[C@H]3CC[C@]12C`, the Potency entry in test [1] and in [2] was “inactive” throughout.

For the compound `COc1ccccc1N1CCNCC1`, the Potency result in test [1] and in [2] was “inactive” in each case.

As to `CCC1(C2=NCCN2)Cc2ccccc2O1` (stereo not given), the Potency entry in [1] and in test [2] was “inactive” throughout.

On to `Cc1ccc(-c2nc3ccc(C)cn3c2CC(=O)N(C)C)cc1`, for which, in [5], the Potency was 27.1 µM (active). Moreover, the Potency entry in test [8] is “inactive”.

`CCN(C(C)=O)c1cccc(-c2ccnc3c(C#N)cnn23)c1`: in test [5], the Potency is 27.1 µM (active). For the same compound, in [8], the Potency entry is “inactive”.

Take `N[C@@H](Cc1ccc(Oc2cc(I)c(O)c(I)c2)c(I)c1)C(=O)O`: the Potency in test [7] is 6.31 µM (active).

Regarding `O=c1oc2ccccc2c(O)c1C(CC(O)c1ccc(-c2ccc(Br)cc2)cc1)c1ccccc1` (stereo not given), the Potency in [7] was 7.94 µM (active).

For `CNC(=O)N1N=C(c2ccc(N)cc2)c2cc3c(cc2CC1C)OCO3` (stereo not given), the Potency result in [3] and in test [4] was “inactive” in each case.

Regarding `CNC(=O)c1ccc(N2C(=S)N(c3ccc(C#N)c(C(F)(F)F)c3)C(=O)C23CCC3)cc1F`, the Potency entry in [3] and in test [4] was “inactive” each time.
